ELG1 DNA repair – qHTS screen for small molecules that inhibit ELG1-dependent DNA repair in human embryonic kidney (HEK293T) cells expressing luciferase-tagged ELG1; 2.3% of 330,000 active; HEK293T ELG1-luciferase reporter, luminescence, 16 h; DNA damage induced by 5-fluorouridine; Potency, µM (series often up to 46.1 µM), for the others: at the top dose activity change, negative = inhibition, most hits filed as inhibitors; note: % is set by controls: 0 for no effect and ±100 for the full control effect; nearly all actives have a fitted effect of over 55% in size
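Step one: seed 2,000 cells per well. Step two: pin-transfer compound or DMSO alongside 5-fluorouridine. Step three: incubate 16 hr, 37 °C, 5% CO2. Step four: add ONE-Glo, wait 30 min, read luminescence.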
NPC1 promoter act – qHTS Assay for NPC1 Promoter Activators; Huh7 NPC1 promoter luciferase reporter, 24 h; Potency, µM (series often up to 9.22 µM), without a hit: at the top dose activation, actives largely listed as activators; 2.4% of 320,000 active; AID 485313, 2010; note: % of control where 0% means no effect; nearly all actives have a fitted effect of over 60% in size
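Cells: Huh7 expressing luciferase under the NPC1 promoter, 1500/well. Seeded 2 h, compound added, incubated 24 h at 37 °C. Luciferase reagent, 10 min ambient, then luminescence.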
Rab9 promoter act – qHTS Assay for Rab9 Promoter Activators; Potency, µM (titrated, usually from 9.22 µM), for the others: top-dose activation, negative = inhibition, usual class: activators; AID 485297, 2010; 2.8% of 320,000 active; Huh7 Rab9 promoter-luciferase reporter, luminescence, 24 h; note: % of control where 0% means no effect; nearly all actives have a fitted effect of over 60% in size
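Huh7 reporter line, Rab9 promoter upstream of luciferase. Compound exposure 24 h at 37 °C in reduced-serum medium with 10% FBS. Read-out: luminescence.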
SMN2 splice enh – qHTS Assay for Enhancers of SMN2 Splice Variant Expression | HEK293 SMN2-luciferase splicing reporter, luminescence, 30-36 h | Potency, µM (titrated, usually from 46.1 µM), for inactives: at the top dose activity change, positive = activation, hits mostly activators | 2.8% of 210,000 active | AID 1458, 2008; note: % of control where 0% means no effect; nearly all actives have a fitted effect of over 55% in size
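qHTS luciferase splicing reporter: luminescence rises when SMN2 exon 7 is included in transfected HEK293 cells. Compound exposure lasted 30-36 h at 37C, with 4.5 mM final sodium butyrate as control, followed by a ONE-Glo read.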
FLuc counter – qHTS profiling assay for firefly luciferase inhibitor/activator using purifed enzyme and Km concentrations of substrates (counterscreen for miR-21 project); Luciferin 4-monooxygenase (Photinus pyralis), P08659; Potency, µM (highest dose often 57.5 µM), without a hit: at the top dose activity change, negative = inhibition, usual class: inhibitors; 6.9% of 360,000 active; AID 588342, 2011; purified FLuc, Km substrates, luminescence inhibition;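 note: plate controls were vehicle for no effect and reference inhibitor for full effect; nearly all actives have a fitted effect of over 55% in size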
Target sequence (P08659 whole entry, looked up): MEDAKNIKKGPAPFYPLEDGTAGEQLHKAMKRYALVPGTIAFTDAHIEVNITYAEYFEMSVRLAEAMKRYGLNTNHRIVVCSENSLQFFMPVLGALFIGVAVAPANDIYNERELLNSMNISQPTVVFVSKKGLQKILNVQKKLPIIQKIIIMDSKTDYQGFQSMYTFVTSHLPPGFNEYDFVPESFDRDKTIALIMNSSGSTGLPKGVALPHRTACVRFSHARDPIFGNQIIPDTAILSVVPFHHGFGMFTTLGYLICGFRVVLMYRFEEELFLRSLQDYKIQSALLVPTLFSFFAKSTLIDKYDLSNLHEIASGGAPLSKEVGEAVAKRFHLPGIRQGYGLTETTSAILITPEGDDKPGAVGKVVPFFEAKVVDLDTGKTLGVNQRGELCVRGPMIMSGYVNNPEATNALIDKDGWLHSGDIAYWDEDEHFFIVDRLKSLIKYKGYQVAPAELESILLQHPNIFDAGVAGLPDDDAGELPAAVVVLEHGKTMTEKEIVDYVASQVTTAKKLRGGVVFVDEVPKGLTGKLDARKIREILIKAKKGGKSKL
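Biochemical qHTS of compounds, final roughly 60 µM downward over six points, against 10 nM purified firefly luciferase using Km concentrations of substrates (10 uM D-luciferin, 10 uM ATP) in Tris acetate pH 7.5 buffer; luminescence output.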
ELG1 genotox – qHTS screen for small molecules that induce genotoxicity in human embryonic kidney (HEK293T) cells expressing luciferase-tagged ELG1 | HEK293T ELG1-luciferase reporter, luminescence, 16 h | Potency, µM (doses to about 46 µM), for the others: at the top dose activity change, positive = activation, most hits filed as activators | 1.3% of 330,000 active; note: % of control where 0% means no effect; nearly all actives have a fitted effect of over 60% in size
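Reporter readout depends on ELG1 protein level, which increases with genetic stress. After 16 hr compound exposure at 37 °C, luciferase activity was quantified using ONE-Glo.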
* = called active by the depositor; ? = inconclusive; . = not tested or not shown; [ ] = dose if it differs, or a comment. Rows were chosen to be rich in hits. Some 9.2% of all compounds tested hit in one or more screens of this group. Calls come from the whole dose curve; as a rule, active = well fitted curve in the direction sought with a large enough effect; inconclusive = small, poorly fitted or top-dose-only effect, or another doubt; inactive = no such curve, though single readings can be large; an effect the other way counts as inactive or inconclusive. Potency is the fitted concentration of half-maximal effect.

SMILES	ELG1 DNA repair	NPC1 promoter act	Rab9 promoter act	SMN2 splice enh	FLuc counter	ELG1 genotox
COc1cccc([C@@H]2Oc3ccc(Br)cc3C[C@H]2OC(=O)N[C@H](C)C2CCCCC2)c1	.	.	.	2%	.	.
CC(C)CCOc1ccc(Oc2nc(N(C)C)nc(N(C)C)n2)nn1	.	.	.	4%	-10%	.
Cc1cc(C)cc(NC(=O)c2ncn(-c3ccccc3)n2)c1	.	.	.	11µM*	?	.
Cc1ccc(C(=O)Oc2ccc3ccc(=O)oc3c2)cc1	29%	-4%	0%	.	2.4µM*	2%
O=C(COc1ccccc1F)Nc1ccc2nc(SCC(=O)N3CCOCC3)sc2c1	.	.	.	.	21µM*	.
CSc1ccc(/C=C/C(=O)N2CCN(c3ccccn3)CC2)cc1	1%	4%	0%	.	13µM*	3%
O=C(Nc1cc(Cl)ccc1Cl)c1cc2nc(-c3ccc4c(c3)OCO4)cc(C(F)(F)F)n2n1	.	.	.	-6%	-1%	.
COc1cc(/C=C2/C(=O)N(c3ccc(C(=O)O)cc3)N=C2C)cc(OC)c1O	-5%	-3%	0%	.	?	0%
C=C(C)COc1ccc2c(CC)cc(=O)oc2c1	0%	1%	1%[1.84 µM]	5%	-19%	2%
CC(O)CNc1nc2sc3c(c2c(=O)n1Cc1ccco1)CCCCC3 (stereo not given)	?	?	30%	.	17µM*	11%
COc1cc(C2C(C(=O)Nc3ccccc3C)=C(C)Nc3ncnn32)ccc1OCC(N)=O (stereo not given)	.	.	.	.	-1%	.
O=C(O)c1c2c(nc3ccccc13)-c1ccccc1CC2	11%	-1%	-2%	.	11µM*	8%
O=C(c1ccc2c(c1)OCO2)c1cn(Cc2ccc(F)cc2)c2ccccc2c1=O	.	.	.	-6%	-6%	.
CSc1cccc(N2CC(C(=O)N(CC(C)C)c3c(N)n(Cc4ccccc4)c(=O)[nH]c3=O)CC2=O)c1 (stereo not given)	0%	3%	-1%	.	-1%	0%
CCOc1ccc(C(=O)NCC(=O)OCCCC(=O)c2ccc(F)cc2)cc1OCC	0%	1%	1%	.	4%	2%
O=C(Nc1ccc2nc(-c3cccnc3)[nH]c2c1)C12CC3CC(CC(C3)C1)C2	-3%	14%	2%	13%	11µM*	3%
COc1cccc(C(=O)Oc2ccc3ccc(=O)oc3c2)c1	9%	-6%	1%	.	5.4µM*	3%
Cc1ccc2nc(-c3ccc(NC(=S)NC(=O)CC(C)C)cc3)sc2c1	?	0.56µM*	1.1µM*	31%	24µM*	9.2µM*
N/C(=N\OC(=O)c1ccc(Cl)cc1)c1[nH]ncc1Br	?	?	3.2µM*	.	0.13µM*	?
COc1cc2c(cc1OC)C1C(=O)c3ccc4c(c3OC1CO2)C=CC(C)(C)O4 (stereo not given)	.	.	.	-73%	.	.
O=C(c1cccc(S(=O)(=O)NCCOc2ccccc2)c1)N1CCN(c2ncccn2)CC1	23µM*	-5%	4%	-37%	4%	-6%
Cc1cc(C)c(C)c(OCC(=O)O/N=C(\N)c2cccnc2)c1	-2%	-5%	0%	.	6%	-5%
COc1ccccc1N(C)S(=O)(=O)c1ccc(C(=O)Nc2nccs2)cc1	?	-1%	-2%	.	-10%	-9%
Cc1ccc2nc(-c3ccsc3)c(Nc3ccccc3C)n2c1	.	.	.	20%	4%	.
Cc1[nH]n(C(N)=S)c(=O)c1N=Nc1ccc([N+](=O)[O-])cc1Cl	0%	?	30%	.	9.5µM*	1%
CCCNC(=O)C(=O)Nc1ccc(N(C)C)cc1	?	?	3.2µM*	11µM*	13µM*	?
Cc1ccc(OCCOc2ccc(Br)cc2)c([N+](=O)[O-])n1	?	?	?	11µM*	9.5µM*	?

Screens as filed in PubChem.
